PubChem BioAssay
For some of these results: Entries with a potency or affinity are not part of this list. Activity calls are given as the source filed them. Unless noted, the rule behind the calls is not given here.

Legend:
[1] = antimalarial activity against Dd2 strain (AID 2302;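 active = growth inhibition above 50% at the single 2 µM test dose, taken to imply half-maximal potency below 2 µM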;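 note: 0% = DMSO untreated growth and 100% = chloroquine plus artemisinin killed control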); conditions: P. falciparum Dd2 in RBCs, LDH growth readout, 72 h; at 2 µM; stronger effect = higher value
[2] = human hepatoma cell viability loss – ATP luminescence, cytotoxicity control for P. falciparum antimalarial project, primary screen (AID 2303;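 active = inhibition above 50%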;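 note: 0% = DMSO wells and 100% = digitonin-killed cells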); conditions: HepG2 viability, 24-48 h, at 10 µM, stronger effect = higher value
[3] = target: L-lactate dehydrogenase (Plasmodium falciparum (isolate CDC / Honduras)) (UniProt Q27743); assay: PfLDH activity inhibition – cell lysate, 3D7 strain, counter-screen for P. falciparum growth inhibition project (AID 2304);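 note: 0% = vehicle and 100% = reference inhibitor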; conditions: P. falciparum 3D7 crude extract, LDH APAD/NBT absorbance; at 2 µM; stronger effect = higher value
[4] = inhibition of 3D7 malaria parasite growth – strain 3D7 (AID 2306);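 note: 0% = DMSO wells and 100% = chloroquine plus artemisinin control wells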; conditions: P. falciparum 3D7 erythrocytic growth, LDH absorbance, 72 h; at 2 µM; stronger effect = higher value
[5] = target: Calcium-dependent protein kinase 1 (Plasmodium falciparum (isolate 3D7)) (UniProt P62344); assay: PfCDPK1 kinase inhibitors, biochemical, TCAMS library (AID 1159585; cut-off not given, nearly all actives have IC50 up to about 0.98 µM;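 note: inhibitors leave more ATP so luminescence rises with inhibition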); conditions: recombinant PfCDPK1, Kinase-Glo ATP depletion luminescence
[6] = target: Plasmodium falciparum protein kinase 6 (PK6, PF3D7_1337100) (UniProt Q8IDW1); assay: PfPK6 kinase inhibitors, biochemical, TCAMS library (AID 1159586); conditions: recombinant PfPK6, Kinase-Glo ATP depletion luminescence
[7] = target: Protein kinase 7 (PK7), Plasmodium falciparum 3D7 (PF3D7_0213400) (UniProt Q7YTF7); assay: inhibition of Plasmodium PK7 catalytic activity – biochemical, TCAMS antimalarial set, Kinase-Glo luminescence (AID 1159587); conditions: recombinant PfPK7, Kinase-Glo ATP depletion luminescence
[8] = target: Calcium-dependent protein kinase 4 (Plasmodium falciparum (isolate 3D7)) (UniProt Q8IBS5); assay: PfCDPK4 kinase inhibitors, biochemical, TCAMS library (AID 1159588; cut-off not given, nearly all actives have IC50 up to about 0.91 µM); conditions: recombinant PfCDPK4, Kinase-Glo ATP depletion luminescence
Sequence of Calcium-dependent protein kinase 4 (Plasmodium falciparum (isolate 3D7)) (Q8IBS5 whole entry, looked up): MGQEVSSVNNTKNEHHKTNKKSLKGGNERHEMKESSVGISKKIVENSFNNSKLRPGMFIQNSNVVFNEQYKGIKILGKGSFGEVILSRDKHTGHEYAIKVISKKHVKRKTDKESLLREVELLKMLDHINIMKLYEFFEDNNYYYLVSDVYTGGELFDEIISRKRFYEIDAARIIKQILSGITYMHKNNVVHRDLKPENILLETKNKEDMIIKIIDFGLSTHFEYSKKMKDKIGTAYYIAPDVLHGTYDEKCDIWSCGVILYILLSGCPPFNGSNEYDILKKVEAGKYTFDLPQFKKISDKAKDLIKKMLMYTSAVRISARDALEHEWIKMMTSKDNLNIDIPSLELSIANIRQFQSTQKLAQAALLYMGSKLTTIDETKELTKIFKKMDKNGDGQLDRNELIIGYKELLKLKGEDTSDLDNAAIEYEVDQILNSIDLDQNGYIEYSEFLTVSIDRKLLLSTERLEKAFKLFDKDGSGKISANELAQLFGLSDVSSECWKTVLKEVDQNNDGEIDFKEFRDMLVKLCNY

Sequence of Plasmodium falciparum protein kinase 6 (PK6, PF3D7_1337100) (Q8IDW1 1-305): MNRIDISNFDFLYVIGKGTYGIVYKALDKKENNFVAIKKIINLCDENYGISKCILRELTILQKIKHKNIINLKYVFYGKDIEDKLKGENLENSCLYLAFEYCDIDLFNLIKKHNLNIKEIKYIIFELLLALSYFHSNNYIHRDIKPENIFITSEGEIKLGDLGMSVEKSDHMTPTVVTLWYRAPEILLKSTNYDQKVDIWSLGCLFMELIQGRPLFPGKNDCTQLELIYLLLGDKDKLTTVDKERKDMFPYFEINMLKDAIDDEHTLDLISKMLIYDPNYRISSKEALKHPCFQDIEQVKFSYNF
Sequence of Protein kinase 7 (PK7), Plasmodium falciparum 3D7 (PF3D7_0213400) (Q7YTF7 1-343): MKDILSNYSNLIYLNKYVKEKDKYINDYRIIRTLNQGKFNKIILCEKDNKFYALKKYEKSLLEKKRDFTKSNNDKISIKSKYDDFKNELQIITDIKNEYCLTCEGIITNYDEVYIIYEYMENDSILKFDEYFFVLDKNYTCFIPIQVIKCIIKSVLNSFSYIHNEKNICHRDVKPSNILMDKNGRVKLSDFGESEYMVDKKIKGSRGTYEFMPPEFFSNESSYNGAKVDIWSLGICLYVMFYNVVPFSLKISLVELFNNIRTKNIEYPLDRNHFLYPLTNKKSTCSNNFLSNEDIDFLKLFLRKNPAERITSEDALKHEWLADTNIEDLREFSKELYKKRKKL
Sequence of L-lactate dehydrogenase (Plasmodium falciparum (isolate CDC / Honduras)) (Q27743 whole entry, looked up): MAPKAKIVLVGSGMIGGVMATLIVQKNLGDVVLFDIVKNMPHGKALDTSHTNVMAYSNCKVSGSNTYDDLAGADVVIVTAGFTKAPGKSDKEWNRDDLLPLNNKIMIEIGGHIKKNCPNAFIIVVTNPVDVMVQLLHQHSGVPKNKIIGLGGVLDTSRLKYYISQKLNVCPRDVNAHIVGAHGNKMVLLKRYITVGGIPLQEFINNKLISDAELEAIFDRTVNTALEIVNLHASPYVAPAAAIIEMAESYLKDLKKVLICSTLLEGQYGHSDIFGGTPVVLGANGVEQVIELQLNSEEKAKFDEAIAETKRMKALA
Sequence of Calcium-dependent protein kinase 1 (Plasmodium falciparum (isolate 3D7)) (P62344 whole entry, looked up): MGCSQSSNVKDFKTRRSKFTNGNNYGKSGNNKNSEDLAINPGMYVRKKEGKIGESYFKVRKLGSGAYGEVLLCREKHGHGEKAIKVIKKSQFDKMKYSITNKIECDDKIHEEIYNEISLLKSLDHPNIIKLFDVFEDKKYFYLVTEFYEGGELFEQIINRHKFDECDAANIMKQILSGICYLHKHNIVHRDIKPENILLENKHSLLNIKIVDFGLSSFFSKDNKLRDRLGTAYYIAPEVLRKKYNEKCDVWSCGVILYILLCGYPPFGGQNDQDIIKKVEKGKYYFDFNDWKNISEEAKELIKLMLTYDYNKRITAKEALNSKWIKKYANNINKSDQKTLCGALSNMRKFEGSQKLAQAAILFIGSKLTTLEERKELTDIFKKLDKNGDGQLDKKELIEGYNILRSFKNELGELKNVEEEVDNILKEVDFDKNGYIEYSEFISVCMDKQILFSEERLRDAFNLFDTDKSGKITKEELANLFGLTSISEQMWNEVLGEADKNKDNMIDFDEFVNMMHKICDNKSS

Cc1[nH]c(C)c(-c2ccc(-c3ccccc3C(F)(F)F)nc2)c(=O)c1Br
active: growth inhibition [1] 96% | growth inhibition [4] 97%
inactive: inhibition [2] -3% | inhibition [3] -3% | outcome [5] | outcome [6] | outcome [7] | outcome [8]

CCCCCCC(C)c1cc(O)c2c(c1)OC(C)(C)C=C2c1ccncc1 (stereo not drawn)
inactive: growth inhibition [1] 29% | inhibition [2] -7% | inhibition [3] 0% | outcome [5] | outcome [6] | outcome [7] | outcome [8]
active: growth inhibition [4] 98%

COc1c(Br)cc(Br)cc1-c1ccc(CN2C3CCCC2CCC3)[nH]1
inactive: inhibition [2] 42% | inhibition [3] 3% | outcome [5] | outcome [6] | outcome [7] | outcome [8]
active: growth inhibition [1] 83% | growth inhibition [4] 88%

COc1cc2c(cc1S(=O)(=O)c1ccc(OCc3ccc(Cl)cc3)cc1)CCN(Cc1ccc(NC(C)=O)s1)CC2
inactive: growth inhibition [1] -3% | inhibition [2] 3% | inhibition [3] -2% | outcome [5] | outcome [6] | outcome [7] | outcome [8]
active: growth inhibition [4] 89%

Cc1cccc2[nH]c(-c3ccc(-c4ccc(CNCCNC(=O)c5ccnn5C)cc4)s3)nc12
active: growth inhibition [1] 97% | growth inhibition [4] 101%
inactive: inhibition [2] 20% | inhibition [3] -1% | outcome [5] | outcome [6] | outcome [7] | outcome [8]

Nc1ncc(-c2cccc(OCc3ccccc3)c2)cc1-c1nnc2ccc(Cl)nn12
inactive: growth inhibition [1] 7% | inhibition [2] -7% | inhibition [3] -5% | outcome [5] | outcome [6] | outcome [7] | outcome [8]
active: growth inhibition [4] 94%

CC(=O)Nc1ccc(Nc2c3ccccc3nc3ccccc23)cc1
inactive: inhibition [2] 41% | inhibition [3] 3% | outcome [5] | outcome [6] | outcome [7] | outcome [8]
active: growth inhibition [1] 62% | growth inhibition [4] 89%

Cc1cccc2[nH]c(-c3cccc(-c4cccc(NC(=O)COc5ccccc5C(N)=O)c4)c3)nc12
inactive: inhibition [2] 22% | inhibition [3] -2% | outcome [5] | outcome [6] | outcome [7] | outcome [8]
active: growth inhibition [1] 88% | growth inhibition [4] 100%

COC(=O)c1cccc(CN(CCC(O)(C(F)(F)F)C(F)(F)F)C(=O)CC2CCCC2)c1
active: growth inhibition [1] 53% | growth inhibition [4] 98%
inactive: inhibition [2] -1% | inhibition [3] 0% | outcome [5] | outcome [6] | outcome [7] | outcome [8]

COc1ccccc1-c1cccc(-c2cccc(NC(=O)c3ccc([N+](=O)[O-])o3)c2)n1
inactive: inhibition [3] -1% | outcome [5] | outcome [6] | outcome [7] | outcome [8]
active: growth inhibition [1] 59% | inhibition [2] 78% | growth inhibition [4] 97%

CN(C)C=Nc1ccc(OCCCCCCOc2ccc(N=CN(C)C)cc2)cc1
inactive: inhibition [2] 26% | inhibition [3] 6% | outcome [5] | outcome [6] | outcome [7] | outcome [8]
active: growth inhibition [1] 94% | growth inhibition [4] 101%

CS(=O)(=O)N1CC2(CCN(CCC(NC(=S)Nc3ccccc3)c3ccc(Cl)c(Cl)c3)CC2)c2ccccc21 (stereo not drawn)
inactive: inhibition [2] 24% | inhibition [3] -1% | outcome [5] | outcome [6] | outcome [7] | outcome [8]
active: growth inhibition [1] 80% | growth inhibition [4] 98%

O=C(Cc1cccs1)NCC(c1ccccc1Cl)c1c[nH]c2ccccc12 (stereo not drawn)
inactive: inhibition [2] 12% | inhibition [3] 1% | outcome [5] | outcome [6] | outcome [7] | outcome [8]
active: growth inhibition [1] 56% | growth inhibition [4] 91%

CS(=O)(=O)N1CC2(CCN(CCC(NC(=O)NCc3ccccc3Cl)c3ccc(Cl)c(Cl)c3)CC2)c2ccccc21 (stereo not drawn)
inactive: inhibition [2] 12% | inhibition [3] -7% | outcome [5] | outcome [6] | outcome [7] | outcome [8]
active: growth inhibition [1] 98% | growth inhibition [4] 85%

O=c1cc(NCCCCNCc2cccc(C(F)(F)F)c2)[nH]c2ccccc12
active: growth inhibition [4] 94%
inactive: growth inhibition [1] 34% | inhibition [2] 13% | inhibition [3] -1% | outcome [5] | outcome [6] | outcome [7] | outcome [8]

N#Cc1cncc(-c2nc3c(N4CCN(c5cnccn5)CC4)cccc3n2CCNCc2ccccc2)c1
inactive: growth inhibition [1] 31% | inhibition [2] 0% | inhibition [3] 4% | outcome [5] | outcome [6] | outcome [7] | outcome [8]
active: growth inhibition [4] 99%

O=C(Cc1cccc2ccccc12)N1CCc2cc3nccc(N4CCN5CCC[C@H]5C4)c3cc21
active: growth inhibition [1] 99% | growth inhibition [4] 101%
inactive: inhibition [2] 3% | inhibition [3] 2% | outcome [5] | outcome [6] | outcome [7] | outcome [8]

Oc1c(C(Nc2nc3ccccc3s2)c2ccccc2)ccc2cccnc12 (stereo not drawn)
active: growth inhibition [1] 83% | growth inhibition [4] 95%
inactive: inhibition [2] 45% | inhibition [3] -4% | outcome [5] | outcome [6] | outcome [7] | outcome [8]

CCS(=O)(=O)Nc1ccc2[nH]cc(C3CCN(CCC4CCN(C(=O)/C=C/c5ccc(Cl)c(Cl)c5)CC4)CC3)c2c1
active: growth inhibition [1] 94% | growth inhibition [4] 99%
inactive: inhibition [2] 34% | inhibition [3] -2% | outcome [5] | outcome [6] | outcome [7] | outcome [8]

Oc1ccc(CCNCCCCCCNCCc2ccc(Br)cc2)cc1O
inactive: growth inhibition [1] 5% | inhibition [2] 2% | inhibition [3] -2% | outcome [5] | outcome [6] | outcome [7] | outcome [8]
active: growth inhibition [4] 99%

Cc1cccc(CCCNC(=O)CN(c2cccc(C(F)(F)F)c2)S(=O)(=O)c2ccc(C(F)(F)F)cc2)c1
inactive: inhibition [2] 9% | inhibition [3] 5% | outcome [5] | outcome [6] | outcome [7] | outcome [8]
active: growth inhibition [1] 94% | growth inhibition [4] 96%

O=C(NC1CCCc2ccccc21)C1CCCN(C(=O)c2ccc(O)c(-c3ccc(Cl)c(Cl)c3)c2)C1 (stereo not drawn)
active: growth inhibition [1] 54% | growth inhibition [4] 88%
inactive: inhibition [2] -3% | inhibition [3] -8% | outcome [5] | outcome [6] | outcome [7] | outcome [8]

COc1ccc(CN2CCCN(Cc3cccc(C(=O)Nc4ccc(C)c(F)c4)c3)CC2)cc1
active: growth inhibition [4] 83%
inactive: growth inhibition [1] 10% | inhibition [2] 49% | inhibition [3] -3% | outcome [5] | outcome [6] | outcome [7] | outcome [8]

COc1ccc(Nc2ccnc3cc(Cl)ccc23)cc1OC
active: growth inhibition [1] 91% | growth inhibition [4] 104%
inactive: inhibition [2] 36% | inhibition [3] 3% | outcome [5] | outcome [6] | outcome [7] | outcome [8]

CC(C)(C)[C@@H](Nc1ccc(C#N)c2ccccc12)C(=O)NC1(Cc2ccc(O)c(Br)c2)CCCC1
active: growth inhibition [4] 84%
inactive: growth inhibition [1] 16% | inhibition [2] 2% | inhibition [3] -2% | outcome [5] | outcome [6] | outcome [7] | outcome [8]

CN1CCN(C(=O)CN2CCC3(CCC2=O)NC(=O)c2ccccc2O3)CC1 (stereo not drawn)
active: growth inhibition [1] 98% | growth inhibition [4] 99%
inactive: inhibition [2] -7% | inhibition [3] 2% | outcome [5] | outcome [6] | outcome [7] | outcome [8]

COc1ccc(NC(=O)[C@H](Cc2ccccc2)Nc2cc(C)nc(NCCN3CCCC3)n2)cc1
active: growth inhibition [4] 97%
inactive: growth inhibition [1] 3% | inhibition [2] 15% | inhibition [3] -2% | outcome [5] | outcome [6] | outcome [7] | outcome [8]

Nc1nc(N)c2c(ccc3nn(S(=O)(=O)N4CCCC4)cc32)n1
inactive: growth inhibition [1] 0% | inhibition [3] 9% | outcome [5] | outcome [6] | outcome [7] | outcome [8]
active: inhibition [2] 69% | growth inhibition [4] 95%

Cc1[nH]c(C)c(C2CCC(c3ccc(Cl)cc3)CC2)c(=O)c1Cl (stereo not drawn)
active: growth inhibition [1] 97% | growth inhibition [4] 98%
inactive: inhibition [2] 37% | inhibition [3] -9% | outcome [5] | outcome [6] | outcome [7] | outcome [8]

COc1ccc2ncc(F)c(CCN3CC[C@@H](CNCc4nc5c(cc4C)SCC(=O)N5)C3)c2n1
active: growth inhibition [4] 91%
inactive: growth inhibition [1] 42% | inhibition [2] 14% | inhibition [3] 1% | outcome [5] | outcome [6] | outcome [7] | outcome [8]

Cc1c(CNCCN2CCCCC2)c(C(=O)O)c(C)n1Cc1ccc(Cl)cc1
inactive: inhibition [2] 4% | inhibition [3] -6% | outcome [5] | outcome [6] | outcome [7] | outcome [8]
active: growth inhibition [1] 93% | growth inhibition [4] 97%

O=C(CCc1cnc[nH]1)Nc1ccc(-c2ccc(-c3nc4ccccc4[nH]3)cc2)cc1
active: growth inhibition [1] 70% | growth inhibition [4] 98%
inactive: inhibition [2] 46% | inhibition [3] 0% | outcome [5] | outcome [6] | outcome [7] | outcome [8]

CCOc1cc(C(=O)NCCN2CCCCC2)ccc1-c1nc2ccc(Cl)cc2[nH]1
inactive: growth inhibition [1] 8% | inhibition [2] 4% | inhibition [3] -3% | outcome [5] | outcome [6] | outcome [7] | outcome [8]
active: growth inhibition [4] 99%

CCn1c(CN2CCC(C)CC2)nc2cc(NC(=O)c3cccs3)ccc21
inactive: inhibition [2] 40% | inhibition [3] 1% | outcome [5] | outcome [6] | outcome [7] | outcome [8]
active: growth inhibition [1] 95% | growth inhibition [4] 91%

Cc1ccc(NC(=O)c2ccc3ncccc3c2)cc1OC1CCN(Cc2ccco2)C1 (stereo not drawn)
active: growth inhibition [4] 86%
inactive: growth inhibition [1] 42% | inhibition [2] 9% | inhibition [3] 2% | outcome [5] | outcome [6] | outcome [7] | outcome [8]

CN(C)CCN(C)Cc1cccc(-c2ccc3c(Nc4ccc(F)cc4Cl)ccnc3c2)c1
active: growth inhibition [1] 100% | inhibition [2] 53% | growth inhibition [4] 101%
inactive: inhibition [3] 0% | outcome [5] | outcome [6] | outcome [7] | outcome [8]

O=C1NC(=S)NC1=CC=Cc1ccc([N+](=O)[O-])o1
active: growth inhibition [4] 82%
inactive: growth inhibition [1] 30% | inhibition [2] 7% | inhibition [3] 2% | outcome [5] | outcome [6] | outcome [7] | outcome [8]

CCN(CC)CCCC(C)Nc1c(-c2ccc(C)cc2)cnc2ccccc12 (stereo not drawn)
inactive: inhibition [2] 8% | inhibition [3] 1% | outcome [5] | outcome [6] | outcome [7] | outcome [8]
active: growth inhibition [1] 65% | growth inhibition [4] 85%

Cc1cc(O)c(CN(C)Cc2ccc3c(c2)OCO3)cc1C(C)C
active: growth inhibition [1] 74% | growth inhibition [4] 98%
inactive: inhibition [2] 9% | inhibition [3] 0% | outcome [5] | outcome [6] | outcome [7] | outcome [8]

Nc1nc(F)nc2nc[nH]c12
active: inhibition [2] 78% | growth inhibition [4] 89%
inactive: growth inhibition [1] 25% | inhibition [3] -2% | outcome [5] | outcome [6] | outcome [7] | outcome [8]

COc1ccc2nccc(NCC3(O)CCN(CCc4ccc5c(c4)OCCO5)CC3)c2n1
active: growth inhibition [1] 87% | growth inhibition [4] 100%
inactive: inhibition [2] 35% | inhibition [3] 3% | outcome [5] | outcome [6] | outcome [7] | outcome [8]
